Results: PubChem BioAssay
A number with no mark means an inactive call. The source made the active and inactive calls.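 How the source made its calls, unless noted: active means mean inhibition above 46.5%, the solvent-only control mean plus 3 SD; inactive means the rest.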

What was measured:
[1] = target: Nuclear receptor coactivator 3 (Homo sapiens) (UniProt Q9Y6Q9); assay: SRC3 coactivator transcriptional activity inhibitors, confirmation, cell-based, luminescence, quadruplicate (AID 588792;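 active means mean inhibition over 43.08%, the solvent-only control mean plus 3 SD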;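 further: 0% = DMSO treated cells and 100% = gossypol at 36 µM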); conditions: HEK293 GAL4-SRC3 luciferase reporter, at 3.6 µM, hits give high values
[2] = tested on: transactivating tegument protein VP16 (Human herpesvirus 1), Gal4-VP16 luciferase reporter; assay: VP16 transactivation inhibitors, counter-screen for SRC3 inhibitor project, cell-based, luminescence, high throughput (AID 588794; in the data active means inhibition above about 30%); conditions: mammalian cells, VP16-driven luciferase reporter luminescence; at 3.6 µM; hits give high values
[3] = target: Nuclear receptor coactivator 1 (Homo sapiens) (UniProt Q15788); assay: SRC1 coactivator transcriptional activity inhibitors, confirmation, cell-based, luminescence, quadruplicate (AID 588820;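 active means mean inhibition above 46.68%, the untreated control wells mean plus 3 SD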;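 further: 0% = DMSO wells and 100% = gossypol 36 µM treated wells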); conditions: HEK293 GAL4-SRC1 luciferase reporter, at 3.6 µM, hits give high values
Chain of Nuclear receptor coactivator 1 (Homo sapiens) (Q15788 whole entry, looked up, the tested form may be a part): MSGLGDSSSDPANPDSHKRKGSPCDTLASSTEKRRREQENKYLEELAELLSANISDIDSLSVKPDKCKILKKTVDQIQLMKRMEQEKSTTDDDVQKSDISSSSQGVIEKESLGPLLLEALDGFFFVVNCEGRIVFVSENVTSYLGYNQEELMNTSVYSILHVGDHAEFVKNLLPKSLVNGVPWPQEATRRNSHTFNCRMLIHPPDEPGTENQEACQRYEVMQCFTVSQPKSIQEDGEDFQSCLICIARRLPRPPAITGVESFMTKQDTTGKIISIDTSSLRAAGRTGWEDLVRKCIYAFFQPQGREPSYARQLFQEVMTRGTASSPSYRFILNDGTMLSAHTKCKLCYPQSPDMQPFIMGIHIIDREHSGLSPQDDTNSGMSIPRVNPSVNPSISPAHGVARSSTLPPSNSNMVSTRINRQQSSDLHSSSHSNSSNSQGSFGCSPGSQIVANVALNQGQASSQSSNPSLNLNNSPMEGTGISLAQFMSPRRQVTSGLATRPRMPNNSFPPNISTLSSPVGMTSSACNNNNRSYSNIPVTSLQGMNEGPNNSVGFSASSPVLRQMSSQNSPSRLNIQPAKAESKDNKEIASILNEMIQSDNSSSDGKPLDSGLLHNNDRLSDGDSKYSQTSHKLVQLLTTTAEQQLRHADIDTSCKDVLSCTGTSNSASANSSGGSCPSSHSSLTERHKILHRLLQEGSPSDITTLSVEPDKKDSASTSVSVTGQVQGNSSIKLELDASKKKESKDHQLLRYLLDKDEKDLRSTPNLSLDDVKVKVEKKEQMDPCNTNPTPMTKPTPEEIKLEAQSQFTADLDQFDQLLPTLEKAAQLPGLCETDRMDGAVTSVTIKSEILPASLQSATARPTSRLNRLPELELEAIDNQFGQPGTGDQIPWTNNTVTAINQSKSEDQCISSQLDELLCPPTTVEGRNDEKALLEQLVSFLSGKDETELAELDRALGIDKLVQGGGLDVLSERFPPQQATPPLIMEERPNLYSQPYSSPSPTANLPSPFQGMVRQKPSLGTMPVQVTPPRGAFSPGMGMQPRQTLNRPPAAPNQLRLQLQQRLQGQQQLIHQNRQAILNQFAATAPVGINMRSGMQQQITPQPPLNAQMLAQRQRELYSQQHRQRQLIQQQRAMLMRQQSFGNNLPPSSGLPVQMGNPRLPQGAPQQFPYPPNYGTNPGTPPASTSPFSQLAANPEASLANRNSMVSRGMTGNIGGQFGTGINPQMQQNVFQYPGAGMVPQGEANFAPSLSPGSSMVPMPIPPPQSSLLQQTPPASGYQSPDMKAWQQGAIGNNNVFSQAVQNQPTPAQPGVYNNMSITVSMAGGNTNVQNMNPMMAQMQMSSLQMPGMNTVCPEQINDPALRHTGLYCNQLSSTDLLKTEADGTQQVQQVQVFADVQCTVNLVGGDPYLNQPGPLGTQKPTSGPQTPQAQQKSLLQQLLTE

[4] = VP16 transactivation inhibitors, counter-screen for SRC1 inhibitor project, cell-based, luminescence, high throughput (AID 588824; in the data active means inhibition above about 25%); conditions: cell-based VP16 transactivation luciferase luminescence; at 3.6 µM; hits give high values
[5] = StAR promoter reporter inhibitors, counter-screen for LRH-1 inverse agonist project, cell-based, luminescence, high throughput (AID 651611; in the data active means inhibition above about 28%); conditions: StAR promoter luciferase reporter counterscreen, at 3.6 µM, hits give high values
[6] = target: Nuclear receptor subfamily 5 group A member 2 (Homo sapiens) (UniProt O00482); assay: LRH-1 (NR5A2) inverse agonists, retest, confirmation, cell-based, luminescence (AID 651613; in the data active means inhibition above about 42%;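 further: HEK293T cells co-transfected with LRH-1 and StAR promoter luciferase reporter; 0% = vehicle wells and 100% = parental cells lacking receptor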); conditions: cell-based LRH-1 luciferase reporter, inverse agonism; at 3.6 µM; hits give high values
Chain of Nuclear receptor subfamily 5 group A member 2 (Homo sapiens) (O00482 whole entry, looked up): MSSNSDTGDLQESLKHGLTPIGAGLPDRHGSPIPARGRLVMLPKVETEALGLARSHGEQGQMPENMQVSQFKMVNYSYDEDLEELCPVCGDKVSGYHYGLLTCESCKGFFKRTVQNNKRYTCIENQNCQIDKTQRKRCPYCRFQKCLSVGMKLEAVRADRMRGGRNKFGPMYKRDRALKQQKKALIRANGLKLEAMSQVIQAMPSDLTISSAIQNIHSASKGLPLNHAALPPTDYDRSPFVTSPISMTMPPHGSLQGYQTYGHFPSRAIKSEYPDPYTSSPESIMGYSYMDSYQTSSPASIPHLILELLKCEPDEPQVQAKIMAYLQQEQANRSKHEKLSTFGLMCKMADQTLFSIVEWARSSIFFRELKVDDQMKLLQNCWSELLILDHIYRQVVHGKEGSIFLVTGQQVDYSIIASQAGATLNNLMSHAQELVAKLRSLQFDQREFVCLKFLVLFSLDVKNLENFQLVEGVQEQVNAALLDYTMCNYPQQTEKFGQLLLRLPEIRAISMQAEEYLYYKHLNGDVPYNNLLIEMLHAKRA

[7] = target: Steroidogenic factor 1 (Homo sapiens) (UniProt Q13285); assay: SF1 (NR5A1) inverse agonists, counter-screen for LRH-1 inverse agonist project, cell-based, luminescence, high throughput (AID 651614; in the data active means inhibition above about 44%;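 further: cells cotransfected with StAR promoter reporter and SF1 expression vector; 0% = vehicle on cells with receptor and 100% = vehicle on cells lacking receptor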); conditions: cell-based SF1 luciferase reporter, at 3.6 µM, hits give high values
Chain of Steroidogenic factor 1 (Homo sapiens) (Q13285 whole entry, looked up, the tested form may be a part): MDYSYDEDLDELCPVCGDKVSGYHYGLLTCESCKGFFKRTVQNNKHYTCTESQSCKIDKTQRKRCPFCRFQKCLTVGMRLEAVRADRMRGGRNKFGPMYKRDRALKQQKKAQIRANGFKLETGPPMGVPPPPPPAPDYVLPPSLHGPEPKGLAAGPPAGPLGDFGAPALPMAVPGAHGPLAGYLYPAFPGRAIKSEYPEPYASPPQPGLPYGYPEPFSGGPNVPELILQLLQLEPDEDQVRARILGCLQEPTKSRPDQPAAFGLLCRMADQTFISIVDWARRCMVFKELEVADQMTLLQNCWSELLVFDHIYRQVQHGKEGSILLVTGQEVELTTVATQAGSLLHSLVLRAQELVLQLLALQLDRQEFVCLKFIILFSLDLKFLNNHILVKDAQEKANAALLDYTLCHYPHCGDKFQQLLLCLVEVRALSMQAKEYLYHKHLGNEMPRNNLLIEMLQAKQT

[8] = VP16 transactivation reporter inhibitors, counter-screen for LRH-1 inverse agonist project, cell-based, luminescence, high throughput (AID 651615; in the data active means inhibition above about 33%); conditions: Gal4-VP16 luciferase reporter cells, at 3.6 µM, hits give high values
[9] = tested on: transactivating tegument protein VP16 (Human herpesvirus 1); assay: VP16 transactivation reporter inhibitors, counter-screen for SRC2 inhibitor project, cell-based, luminescence, single concentration (AID 652007; in the data active means inhibition above about 36%); conditions: cell-based VP16 transactivation luciferase reporter, at 8.9 µM, hits give high values
[10] = target: Nuclear receptor coactivator 2 (Homo sapiens) (UniProt Q15596); assay: SRC2 coactivator transcriptional activity inhibitors, confirmation, cell-based, luminescence, HEK293, triplicate (AID 652008); conditions: HEK293 GAL4-SRC2 luciferase reporter, at 8.9 µM, hits give high values;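 further: 0% = DMSO-treated cells and 100% = Gossypol at 36 µM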
Chain of Nuclear receptor coactivator 2 (Homo sapiens) (Q15596 whole entry, looked up, the tested form may be a part): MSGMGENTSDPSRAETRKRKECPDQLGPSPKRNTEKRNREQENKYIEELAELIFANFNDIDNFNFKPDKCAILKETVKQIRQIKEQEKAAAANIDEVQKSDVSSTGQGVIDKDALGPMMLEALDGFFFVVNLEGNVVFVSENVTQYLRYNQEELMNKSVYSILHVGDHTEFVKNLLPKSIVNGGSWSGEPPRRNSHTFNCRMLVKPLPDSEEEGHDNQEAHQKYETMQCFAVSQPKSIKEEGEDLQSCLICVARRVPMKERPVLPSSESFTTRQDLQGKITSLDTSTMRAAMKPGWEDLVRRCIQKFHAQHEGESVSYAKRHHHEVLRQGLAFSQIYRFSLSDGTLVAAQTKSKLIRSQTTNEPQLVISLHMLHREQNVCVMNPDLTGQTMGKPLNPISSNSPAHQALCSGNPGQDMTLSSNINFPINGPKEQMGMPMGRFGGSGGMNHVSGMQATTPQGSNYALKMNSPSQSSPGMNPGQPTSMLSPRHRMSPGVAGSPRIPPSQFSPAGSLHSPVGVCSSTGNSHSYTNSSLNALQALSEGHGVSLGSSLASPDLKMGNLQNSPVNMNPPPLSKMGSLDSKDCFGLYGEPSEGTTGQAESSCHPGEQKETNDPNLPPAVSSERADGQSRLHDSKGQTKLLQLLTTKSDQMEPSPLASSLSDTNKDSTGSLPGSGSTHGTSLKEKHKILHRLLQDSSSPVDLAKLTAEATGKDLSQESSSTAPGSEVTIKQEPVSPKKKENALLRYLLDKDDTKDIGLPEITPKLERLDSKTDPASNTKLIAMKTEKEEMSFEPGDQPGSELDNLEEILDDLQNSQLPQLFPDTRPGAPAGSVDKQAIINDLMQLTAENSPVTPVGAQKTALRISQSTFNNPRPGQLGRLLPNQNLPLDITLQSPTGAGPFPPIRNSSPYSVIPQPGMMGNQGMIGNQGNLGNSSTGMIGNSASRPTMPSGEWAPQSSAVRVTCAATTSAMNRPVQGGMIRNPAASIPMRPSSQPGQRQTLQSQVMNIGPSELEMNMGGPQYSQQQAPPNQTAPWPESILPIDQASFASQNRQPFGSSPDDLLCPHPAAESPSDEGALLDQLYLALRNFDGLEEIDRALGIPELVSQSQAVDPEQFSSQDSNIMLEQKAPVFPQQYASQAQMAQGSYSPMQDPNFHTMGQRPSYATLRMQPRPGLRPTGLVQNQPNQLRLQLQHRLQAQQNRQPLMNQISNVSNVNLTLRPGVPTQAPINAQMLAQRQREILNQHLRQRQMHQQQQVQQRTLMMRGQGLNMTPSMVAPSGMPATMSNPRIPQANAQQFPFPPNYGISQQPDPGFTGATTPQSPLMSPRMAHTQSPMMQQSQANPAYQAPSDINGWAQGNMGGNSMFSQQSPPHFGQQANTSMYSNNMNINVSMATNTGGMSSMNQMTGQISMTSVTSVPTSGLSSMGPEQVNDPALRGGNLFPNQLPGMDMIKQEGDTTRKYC

Row | Compound | inhibition [1] | inhibition [2] | inhibition [3] | inhibition [4] | inhibition [5] | inhibition [6] | inhibition [7] | inhibition [8] | inhibition [9] | inhibition [10]
1 | COc1cc(NC(=O)COc2cc(O)c3c(c2)OC(C)(C)CC3=O)cc(OC)c1OC | 17.8% | 41.5% (active) | -14.2% | 41.3% (active) | 50.4% (active) | 57.3% (active) | 67.5% (active) | 64.6% (active) | 43.5% (active) | 38.5%
2 | CC1CC(C)C(=O)C(C(CC2CC(=O)NC(=O)C2)OC(=O)CC(=O)c2ccccc2)C1 (stereo not given) | 93.1% (active) | 88.9% (active) | 81.3% (active) | 87.8% (active) | 91.6% (active) | 108% (active) | 96.9% (active) | 91.7% (active) | 37.2% (active) | 52.5% (active)
3 | O=C(CSc1nnc(-c2cccnc2)s1)Nc1ccnc2ccccc12 | 32.3% | 46.7% (active) | -3.87% | 51.2% (active) | 21% | 57% (active) | 56.1% (active) | 55.6% (active) | 23.7% | 35%
4 | O=C(N/N=C/c1c(O)ccc2ccccc12)c1cccnc1 | 71.2% (active) | 81.2% (active) | 73.1% (active) | 80% (active) | 88.5% (active) | 102% (active) | 89.4% (active) | 86.1% (active) | 5.29% | 20.7%
5 | CC(C)(C)c1ccc(C(=O)N2CCCCCC2=O)cc1 | 58% (active) | 41% (active) | 35.8% | 33.1% (active) | 45.6% (active) | 62.1% (active) | 56.1% (active) | 56.4% (active) | 63.6% (active) | 89.2% (active)
